The entries come from a sample that favours hits as a whole.
DT40 TDP1 CPT – DT40-hTDP1 cell growth loss with CPT; chicken DT40 Tdp1-/-;hTDP1 cells + 20 nM CPT, ATP luminescence, 48 h; Potency, µM (series often up to 46.2 µM), usual class: inhibitors; 12% of 420,000 active; AID 686979; also: nearly all actives have a fitted effect of over 55% in size
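Cell growth measured by CellTiter-Glo luminescence after a minimum 48 h, 37 C compound exposure with 20 nM CPT in Tdp1-knockout DT40 cells stably expressing hTDP1, seeded 400/well; qHTS titration format.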
HT1080 IDH1KD tx – kills HT-1080 cells with IDH1 knockdown; HT-1080 IDH1 knockdown viability, ATP luminescence, 48 h; Potency, µM (series often up to 46.1 µM), usual class: cytotoxic; 2% of 360,000 active; AID 686971
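Viability of IDH1-knockdown HT-1080 fibrosarcoma cells was assessed by CellTiter-Glo after 48 h at 37 °C with titrated compound; concentration-effect curves were classified by fit quality and response size.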
DT40 TDP1 no CPT – qHTS for Inhibitors of human tyrosyl-DNA phosphodiesterase 1 (TDP1): qHTS in cells in absence of CPT; DT40 Tdp1-/- hTDP1 cells, no CPT, ATP luminescence, 48 h; Potency, µM (top dose mostly 46.2 µM), most hits filed as inhibitors; 15% of 420,000 active; AID 686978, 2013; also: nearly all actives have a fitted effect of over 55% in size
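Chicken DT40 Tdp1-/- cells complemented with human TDP1, screened without camptothecin (DMSO vehicle only), 400 cells/well. Compounds pin-transferred, cells incubated at 37 °C for at least 48 hr. Growth read as ATP-dependent luminescence (CellTiter-Glo, 30 min at RT).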
ALOX12 inh – inhibitors of human 12S-lipoxygenase ALOX12. P18054. purified 12hLO, xylenol orange hydroperoxide absorbance. Potency, µM (top dose mostly 108 µM), most hits filed as inhibitors. 1.1% of 580,000 active. AID 1671190
Target sequence (P18054 whole entry, looked up): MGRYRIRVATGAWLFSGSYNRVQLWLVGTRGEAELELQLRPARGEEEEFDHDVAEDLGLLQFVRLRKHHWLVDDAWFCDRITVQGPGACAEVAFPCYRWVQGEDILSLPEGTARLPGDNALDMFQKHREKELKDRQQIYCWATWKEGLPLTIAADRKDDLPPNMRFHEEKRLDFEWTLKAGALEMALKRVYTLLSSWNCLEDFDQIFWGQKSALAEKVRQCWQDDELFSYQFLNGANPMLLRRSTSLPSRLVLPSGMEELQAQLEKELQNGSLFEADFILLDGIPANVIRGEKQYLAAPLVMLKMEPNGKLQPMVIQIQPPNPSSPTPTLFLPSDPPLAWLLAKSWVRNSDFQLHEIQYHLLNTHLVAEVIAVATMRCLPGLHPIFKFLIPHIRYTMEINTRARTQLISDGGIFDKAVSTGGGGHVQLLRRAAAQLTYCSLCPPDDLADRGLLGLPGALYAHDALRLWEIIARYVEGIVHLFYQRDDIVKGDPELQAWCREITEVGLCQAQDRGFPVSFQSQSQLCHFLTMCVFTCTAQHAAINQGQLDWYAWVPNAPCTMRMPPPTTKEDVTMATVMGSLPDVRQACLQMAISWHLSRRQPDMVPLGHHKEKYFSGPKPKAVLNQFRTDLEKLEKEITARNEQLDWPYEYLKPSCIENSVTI
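Hydroperoxide product was detected by ferrous iron/xylenol orange as the 573 to 405 nm absorbance ratio. Arachidonic acid at 40 uM (final) was turned over for 30 min at room temperature by 150 nM human 12hLO, pH 7.0 Hepes buffer, after 15 min compound preincubation.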
IL1B secr inh – inhibitors of inflammasome signaling (IL-1 beta secretion); THP-1 LPS/ATP IL-1B secretion, AlphaLISA, 16 h; hits give low values; activity change, % at 57.5 µM; 4.7% of 360,000 active; in the data active = activity change below about -50%; inconclusive = mostly about -30% to -49%
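THP-1 cells pretreated 1 hr with compounds (up to 57.5 uM final), then stimulated with LPS (250 ng/mL final) plus ATP (1.25 mM final); secreted IL-1B measured by AlphaLISA after 16 hr, decreased signal indicating inhibition.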
HT1080-NT tox – kills 2HG-producing HT-1080-NT fibrosarcoma cells; HT-1080-NT fibrosarcoma viability, CellTiter-Glo ATP luminescence, 48 h; Potency, µM (series often up to 46.1 µM), usual class: cytotoxic; 1.6% of 360,000 active; AID 686970;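 also: NT is the 2HG producing partner of a matched IDH1 knockdown line; nearly all actives have a fitted effect of over 55% in size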
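Viability of the 2HG-overproducing fibrosarcoma line after 48 hours of compound exposure at 37 degrees C was determined by luminescence with CellTiter-Glo, and concentration-effect curves were then fitted and categorized.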
Numbers stand for hits; [ ] = dose if it differs, or a comment. Unless noted, calls follow the shape of the dose curve; as a rule, active = well fitted curve in the direction sought with a large enough effect; inconclusive = small, poorly fitted or top-dose-only effect, or another doubt; inactive = no such curve, though single readings can be large; an effect the other way counts as inactive or inconclusive.

Cc1ccc(CNC(=O)CS(=O)(=O)Cc2nc(-c3ccccc3F)oc2C)cc1 was read as DT40 TDP1 CPT inactive, HT1080 IDH1KD tx inactive, DT40 TDP1 no CPT inconclusive, ALOX12 inh inactive, IL1B secr inh inactive and HT1080-NT tox inactive.
`NC(=O)CC(NC(=O)c1ccc(Br)cc1)c1ccc(N2CCN(c3ccccn3)CC2)c([N+](=O)[O-])c1` (configuration not stated) gave DT40 TDP1 CPT 23µM, HT1080 IDH1KD tx inactive, DT40 TDP1 no CPT 21µM, ALOX12 inh inactive, IL1B secr inh inactive and HT1080-NT tox inactive.
`Cc1nc2c(-c3ccccc3)c[nH]n2c(=O)c1Cc1ccccc1` gave DT40 TDP1 CPT 23µM, HT1080 IDH1KD tx inactive, DT40 TDP1 no CPT 23µM, ALOX12 inh inactive, IL1B secr inh inactive and HT1080-NT tox inactive.
Screening Cc1cc(C)n(-c2nc3ccccc3nc2N2CCN(C)CC2)n1 returned ALOX12 inh inactive.
For O=C(Cn1ncc(Cl)c(Cl)c1=O)N1CCOCC1 the results were DT40 TDP1 CPT inconclusive, HT1080 IDH1KD tx 13µM, DT40 TDP1 no CPT 13µM, ALOX12 inh inactive, IL1B secr inh -99 and HT1080-NT tox 12µM.
`CC1C(=O)N2CCCc3cc(S(=O)(=O)NCCc4ccccc4)cc1c32` (configuration not stated) gave DT40 TDP1 CPT inconclusive, HT1080 IDH1KD tx inactive, DT40 TDP1 no CPT inactive, ALOX12 inh inactive, IL1B secr inh inactive and HT1080-NT tox inactive.
`CCOC(=O)c1ccc(N2C(=O)c3n[nH]c(C)c3C2c2cccnc2)cc1` (configuration not stated) gave DT40 TDP1 CPT inactive, HT1080 IDH1KD tx inactive, DT40 TDP1 no CPT inactive, ALOX12 inh inactive, IL1B secr inh inactive and HT1080-NT tox inactive.
COc1ccc(C(=O)N2CCC(N3C(=O)C(OC)C34CCOCC4)CC2)cn1 (configuration not stated) was read as ALOX12 inh inactive.
Cc1ccc(N2CCN(c3cnn(-c4nc5ccccc5s4)c(=O)c3Cl)CC2C)cc1 (configuration not stated) was read as ALOX12 inh inactive.
`COc1ccc2cc(CN3CCC(N(C)C)C3)c(-c3cccc(C)c3)nc2c1` (configuration not stated) gave ALOX12 inh inactive.
`C=CCOc1ccccc1C(=O)/C=C1/C(=O)Nc2ccccc21` gave DT40 TDP1 CPT 5.8µM, HT1080 IDH1KD tx inconclusive, DT40 TDP1 no CPT 2.91µM, ALOX12 inh inactive, IL1B secr inh inconclusive and HT1080-NT tox inconclusive.
`CCOC(=O)C1=CCC(c2ccccc2)N(S(=O)(=O)c2ccccc2[N+](=O)[O-])C1` (configuration not stated) gave DT40 TDP1 CPT inconclusive, HT1080 IDH1KD tx inactive, DT40 TDP1 no CPT inconclusive, ALOX12 inh inactive, IL1B secr inh inactive and HT1080-NT tox inactive.
For CCCN1CCS(=O)(=O)N(Cc2cn(Cc3ccc(OC)cc3)nn2)C(C(=O)OC)C1 (configuration not stated) the results were ALOX12 inh inactive.
O=C(CSc1nc2ncc(Br)cc2[nH]1)Nc1ccccc1-c1ccccc1 was read as DT40 TDP1 CPT 16µM, HT1080 IDH1KD tx inconclusive, DT40 TDP1 no CPT inconclusive, ALOX12 inh inactive, IL1B secr inh inactive and HT1080-NT tox inconclusive.
COc1ccc(/C=N/NC(=O)c2c(C)nc3ccc(Br)cn23)cc1OC was read as DT40 TDP1 CPT 8.2µM, HT1080 IDH1KD tx 4.61µM, DT40 TDP1 no CPT 7.31µM, ALOX12 inh inactive, IL1B secr inh inactive and HT1080-NT tox inconclusive.

Screening data as filed in PubChem BioAssay.
